# Screening results: PubChem, National Center for Advancing Translational Sciences (NCATS)
# The list is not random: actives were taken first. Their share in the collection is about 11%.
# HTT ATP protect: qHTS Multiplex Assay to Identify Dual Action Probes in a Cell Model of Huntington: Cytoprotection (ATP). PC12 HTT-Q103 induced, cytoprotection, ATP luminescence, 40 h. actives 0.14% (n = 230,000). AID 1471, 2008. Potency, µM (series often up to 56.4 µM), without a hit: cytoprotection (ATP increase), hits mostly activators; further: potency means the concentration at half of the fitted maximal effect; % of control where 0% means no effect; nearly all actives have a fitted effect of over 45% in size
#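 Compounds added alongside 100 nM tebufenozide, which induces toxic Q103 huntingtin exon 1-GFP in stable PC12 cells; surviving cells quantified by luminescent ATP measurement. Medium: phenol red-free DMEM, 5% equine and 5% calf serum.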
# PNC inhibitor: High Content Assay for Compounds that inhibit the Assembly of the Perinucleolar Compartment; PC3M PTB-GFP, PNC prevalence imaging, 16 h; hits give low values; activity change (PNC), negative = inhibition, % at 10 µM; actives 3.1% (n = 140,000);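 active means readout at or below -70, meaning at least 70% loss of cells showing the perinucleolar compartment, a nuclear body marking cancer cells; inconclusive means readout between -30 and a set limit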;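 further: plate controls were DMSO wells for no effect and camptothecin positive control wells for full effect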
#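 Read-out is percentage of cells bearing a perinucleolar compartment, from automated 20x imaging of fixed, Hoechst-stained PC3M PTB-GFP cells. Cells were seeded 4 h, then exposed 16 h to compound (23 nl of library stock) in duplicate plates.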
# HTT aggregate: qHTS Multiplex Assay to Identify Dual Action Probes in a Cell Model of Huntington: Aggregate Formation (GFP). PC12 HttQ103-GFP aggregates, Acumen cytometry, 40 h. Potency, µM (top dose mostly 46.1 µM), inactives show top-dose activity change, negative = inhibition, most hits filed as inhibitors. actives 1.1% (n = 220,000); further: potency means the concentration at half of the fitted maximal effect; on the % scale 0 is the no-effect control and ±100 the full control effect; nearly all actives have a fitted effect of over 60% in size
#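 Multiplexed with ATP-based cell death, this channel scores GFP aggregates in PC12 cells expressing inducible HTTex1-Q103-GFP. Induction used 100 nM tebufenozide; compounds were tested in concentration series.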
# CBFb RUNX1 block: qHTS Assay for Compounds Blocking the Interaction Between CBF-beta and RUNX1 for the Treatment of Acute Myeloid Leukemia; Runt-related transcription factor 1 (Homo sapiens) + Core-binding factor subunit beta …; AlphaScreen CBFb-His/RUNX1-biotin binding, biochemical; Potency, µM (highest dose often 59.8 µM), without a hit: at the highest dose activity, negative = inhibition, actives largely listed as inhibitors; 230,000 tested, under 10 active; further: % of control where 0% means no effect
# Target sequence (Q01196 whole entry, looked up): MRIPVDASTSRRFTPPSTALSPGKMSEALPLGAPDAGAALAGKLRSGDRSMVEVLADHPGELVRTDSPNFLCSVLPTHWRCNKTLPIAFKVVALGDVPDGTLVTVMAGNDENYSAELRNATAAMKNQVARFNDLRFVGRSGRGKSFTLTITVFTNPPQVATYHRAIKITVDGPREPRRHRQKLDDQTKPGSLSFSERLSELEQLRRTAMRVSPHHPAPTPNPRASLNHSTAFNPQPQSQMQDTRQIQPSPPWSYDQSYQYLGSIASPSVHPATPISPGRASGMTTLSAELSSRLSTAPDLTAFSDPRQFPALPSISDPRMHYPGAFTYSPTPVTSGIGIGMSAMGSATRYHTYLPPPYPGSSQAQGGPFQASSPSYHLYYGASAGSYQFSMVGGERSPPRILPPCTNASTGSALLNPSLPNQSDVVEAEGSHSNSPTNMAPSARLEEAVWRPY
# Target sequence (Q13951 whole entry, looked up): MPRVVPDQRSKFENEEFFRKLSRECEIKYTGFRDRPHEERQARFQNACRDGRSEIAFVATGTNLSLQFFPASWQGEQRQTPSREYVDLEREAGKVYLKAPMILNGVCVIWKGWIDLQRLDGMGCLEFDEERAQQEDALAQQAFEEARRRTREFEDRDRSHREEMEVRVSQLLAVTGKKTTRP
#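 Proteins preincubated together for 20 min at RT before compound addition; 15 min later, nickel and streptavidin beads were added and left 90 min prior to AlphaScreen measurement.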
# ALDH1A1 block: qHTS Assay for Inhibitors of Aldehyde Dehydrogenase 1 (ALDH1A1) | actives 7.3% (n = 220,000) | Aldehyde dehydrogenase 1A1 (Homo sapiens), P00352 | AID 1030, 2008 | Potency, µM (titrated, usually from 75.3 µM), inactives show top-dose activity, negative = inhibition, usual class: inhibitors | Purified ALDH1A1, NADH fluorescence, propionaldehyde substrate; active means well fitted inhibition curve with a large enough effect, not every such curve was filed as active; inconclusive means small, poorly fitted or top-dose-only effect, or another doubt; inactive means no such curve, though single readings can be large or run the other way;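 further: potency means the concentration at half of the fitted maximal effect; plate controls were no enzyme wells and a reference inhibitor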
# HPGD block: qHTS Assay for Inhibitors of HPGD (15-Hydroxyprostaglandin Dehydrogenase); 15-hydroxyprostaglandin dehydrogenase [NAD(+)] (Homo sapiens), P15428; purified HPGD, NADH fluorescence kinetic, PGE2 substrate; Potency, µM, inactives show at the highest dose activity change, negative = inhibition, hits mostly inhibitors; actives 4.3% (n = 150,000); AID 894, 2007; active means well fitted inhibition curve with a large enough effect, not every such curve was filed as active; inconclusive means small, poorly fitted or top-dose-only effect, or another doubt; inactive means no such curve, though single readings can be large or run the other way; further: potency means the concentration at half of the fitted maximal effect; on the % scale 0 is the no-effect control and ±100 the full control effect
#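 NADH formation kinetics: reaction with 30 uM PGE2 and 1 mM NAD+ (final), 20 nM enzyme, Tris-HCl pH 8 with Tween 20, after 15 min compound preincubation at room temperature. Fluorescence change, last versus first of five reads.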
# An asterisk follows results filed as active; ? = inconclusive; / = not tested or not shown; [ ] = dose if it differs, or a comment. Unless noted, the call rests on the fitted dose curve; in most records, active means well fitted curve in the direction sought with a large enough effect; inconclusive means small, poorly fitted or top-dose-only effect, or another doubt; inactive means no such curve, though single readings can be large; an effect the other way counts as inactive or inconclusive.
SMILES,HTT ATP protect,PNC inhibitor,HTT aggregate,CBFb RUNX1 block,ALDH1A1 block,HPGD block
CC(O)CNCCOc1ccccc1OCc1ccccc1 (configuration not stated),7.9%[10 µM],/,-6.0%[9.22 µM],10.1%,-8.9%,/
CC(C)(C)c1ccc(-c2nc(C=O)c3ccccn23)cc1,-47.1%,-13.2,-30.9%,19.0%,?,-28.8%
Cc1ccc(-c2ccc(C3C4C=CCC(C)C4C(=O)N3Cc3ccccc3)c(F)c2)cc1 (configuration not stated),/,/,/,15.3%,/,/
Cc1ccc(-n2nnnc2-c2nc3ccccc3s2)cc1,15.3%[10 µM],-134.0*,-4.7%,-4.4%,-0.2%,-28.9%
c1ccc(-n2c(SCc3nc(-c4cccs4)no3)nnc2-c2ccco2)cc1,-22.0%,?,?,-7.3%,7.08µM*,31.6µM*
Cc1cc(C(=O)N/N=C/c2ccc([N+](=O)[O-])cc2)c2ccccc2n1,-44.3%[10 µM],/,-13.2%[9.22 µM],6.1%,4.1%,/
C[C@H](NC(=O)/C(C#N)=C/c1ccc(O)c(O)c1)c1ccccc1,-9.6%,/,/,7.9%,?,6.2%
CCOc1ccc(N2C(=O)c3cccnc3C2Nc2ccc(Cl)cc2)cc1 (configuration not stated),-7.7%,107.3,13.2%,-5.4%,-14.9%,-1.4%
Cc1ccc2c(c1)/C(=N/OC(=O)c1ccc(F)cc1)CCS2,-11.2%,23.7,7.8%,-3.5%,3.2%,?
CCN(CC)S(=O)(=O)c1ccc(C)c(NC(=S)Nc2cccc(S(=O)(=O)N3CCCCCC3)c2)c1,-50.9%[10 µM],?,-4.8%,-1.8%,?,-19.2%
CCOC(=O)c1c(/N=C/C2=C(O)CCCC2=O)sc(C)c1C,/,-16.9,4.9%,-10.1%,-7.3%,-7.1%
CCOC(=O)/C(C#N)=C1/CCCCCN1C,-21.0%[0.074 µM],8.6,7.5%,3.0%,-3.0%,-7.1%
CC(C)(C)c1cnnn1-c1ccc(/C=N/Nc2ccc([N+](=O)[O-])cc2)cc1,10.8%[10 µM],2.4,?,-8.5%,?,-18.2%
Cc1nc(NC2CCCCC2)c2nc(-c3ccccc3)n(CCN(C)C)c2n1,-42.0%,/,/,-12.5%,?,?
O=C1CCC=C1[C@@H](O)CCc1ccccc1,-1.4%[10 µM],/,/,4.7%[13.1 µM],7.9%[13.5 µM],/
O=S(=O)(c1ccccc1)c1cccc(S(=O)(=O)N2CCCCC2)c1,8.9%,-3.2,7.3%,3.3%,2.24µM*,-11.0%
COc1ccc(O)c(C(=O)c2cc(C#N)c(=O)n(CC3CCCO3)c2)c1 (configuration not stated),-9.3%,-3.7,-3.6%,-7.2%,25.1µM*,-28.4%
O=C(O)c1cncc(C#CCC2CCCCC2)c1,-15.9%[10 µM],/,6.3%[9.22 µM],14.9%,/,/
CNc1nc(-c2ccc3c(c2)CCN3C(=O)c2ccccc2F)c(C)s1,-26.6%[10 µM],/,-8.0%[9.22 µM],-3.9%,11.2µM*,/
Cn1c(NC(=O)CCc2ccccc2)cc(=O)n(C)c1=O,-40.0%,9.9,-1.2%,-1.4%,?,-6.1%
N#CC1=C(N)N(c2ccc(Oc3ccccc3)cc2)C(=O)C1,2.7%[10 µM],18.2,9.7%,-2.9%,25.1µM*,-2.3%
O=C(CN1CCOCC1)Nc1ccc(C2CCCCC2)cc1,-9.6%,7.2,3.8%,6.8%,25.1µM*,15.8µM*
CCCCCc1ccc(OCCCC[n+]2ccccc2)c(CCCCC)c1,-91.0%,/,11.2µM*,-0.2%,12.7%,/
Cc1noc(C)c1-c1ccc2ncnc(N(C)Cc3ccco3)c2c1,-47.9%,/,/,/,5.2%,12.6µM*
CC1(C)Cc2ccccc2C(/C(=N\Nc2cccc(Cl)c2)C(N)=O)=N1,-14.1%[10 µM],-19.7,?,-6.0%,3.5%,-9.3%
SMILES,HTT ATP protect,PNC inhibitor,HTT aggregate,CBFb RUNX1 block,ALDH1A1 block,HPGD block
CO[C@]1(C)C[C@H]2O[C@]1(C)n1c3ccccc3c3c4c(c5c6ccccc6n2c5c31)C(=O)N(C)C4,/,/,/,9.7%,/,/
CCCCC(=O)NC(=S)NNS(=O)(=O)c1ccccc1,9.5%[10 µM],-27.4,27.8%,5.1%,8.91µM*,20µM*
O=C(OC1CCS(=O)(=O)c2sccc21)c1ccccc1 (configuration not stated),16.5%,?,-14.2%,-0.1%,22.4µM*,-9.8%
Cc1cccn2c(=O)c3cc(C(=O)NCc4ccco4)c(=N)n(CCOCCO)c3nc12,-86.2%,?,2.82µM*,-2.9%,?,-15.8%
CCCCOCCCNC(=O)c1ccc2c(c1)OCO2,17.1%,12.7,-4.4%,10.1%,-0.6%,25.1µM*
Cc1ccc(NS(=O)(=O)c2ccc(C(=O)N3CCCN(C)CC3)cc2)cc1,-25.8%,-100.0*,-10.4%,8.2%,-0.1%,1.5%
O=C(NC1CCCCC1)c1cccs1,3.5%,-2.7,-5.9%[9.22 µM],-5.9%,-12.0%,31.6µM*
CCOC(=O)N1CCC(N2Cc3cccc(C(=O)NCc4ccc5c(c4)OCO5)c3C2=O)CC1,-2.9%[10 µM],/,17.6%[9.22 µM],-4.1%,1.0%,/
CC1CCCN(C(=O)c2cc(F)c(F)cc2Cl)C1 (configuration not stated),-2.7%[0.074 µM],?,-20.1%,5.0%,3.7%,6.31µM*
COC(=O)C1=C(C(=O)OC)N2C=CC=CC2(C)C(C(=O)OC)=C1C(=O)OC (configuration not stated),21.3%[10 µM],?,-14.0%,-26.2%,-7.4%,35.5µM*
CCOc1ccccc1NC(=O)CN(Cc1ccccc1)S(C)(=O)=O,-1.7%[10 µM],-94.2*,-17.2%,7.7%,3.1%,-2.5%
COc1ccc(-n2c(C)cc(C(=O)CCl)c2C)cc1,-142.1%,/,?,-11.6%,0.316µM*,/
CC1CCCCN1C(=O)Cc1ccc(Cl)cc1 (configuration not stated),23.2%,9.8,-14.6%,7.2%,2.9%,11.2µM*
CCC(=O)NC(=S)Nc1ccc(NC(=S)NC(=O)c2ccccc2)cc1,35.2%[10 µM],/,-7.6%[9.22 µM],-1.1%,25.1µM*,/
O=C(c1ccc(-n2c(SCc3cc(F)ccc3F)nc3ccccc3c2=O)cc1)N1CCOCC1,-6.7%[10 µM],21.7,-2.4%,11.5%,35.5µM*,-11.8%
CC1CN(CC(=O)Nc2cc(S(=O)(=O)N3CCCC3)ccc2Cl)CC(C)O1 (configuration not stated),-7.4%,/,1.5%,5.0%,-2.3%,/
Cc1cc(/C=N/O)c(C)n1-c1ccccc1,25.9%[10 µM],0.0,-18.8%,-11.9%,-6.9%,-27.4%
CSc1ccccc1NC(=O)Cc1ccccc1[N+](=O)[O-],5.2%[10 µM],/,14.9%[9.22 µM],5.8%,-5.0%,/
CCCCN1C(=O)C(O)(CC(=O)c2ccccc2OC)c2ccccc21 (configuration not stated),-3.1%,-5.2,20.3%,10.4%[2.36 µM],8.91µM*,-6.3%
